Inconclusive results are not listed. Unmarked numbers belong to inactive results. Calls follow the shape of the full dose curve.
Experiment: Cell Viability - MRC5 (AID 434);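 also: potency reflects cytotoxicity seen as loss of intracellular ATP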
Conditions: MRC5 lung fibroblast viability, qHTS
Source text: NIH Chemical Genomics Center [NCGC]
NIH Molecular Libraries Screening Centers Network [MLSCN]
National Institutes of Environmental Health Sciences [NIEHS]
National Toxicology Program [NTP]
We have developed a 1536-well cell-based assay for quantitative high throughput screening (qHTS) against a number of cell lines to determine in vitro cytotoxicity of small molecules. This particular assay uses the MRC5 cell line which is derived from normal human lung fibroblasts.
NCGC Assay Protocol Summary:
The CellTiter-Glo luminescent cell viability assay (Promega) is a homogeneous method to measure the number of viable cells in culture. The end point readout of this assay is based on quantitation of intracellular ATP, an indicator of metabolic activity, using the luciferase reaction. Luciferase catalyzes the oxidation of beetle Luciferin to oxyluciferin and light in the presence of ATP. The luminescent signal is proportional to amount of ATP present.
Using the CellTiter-Glo luminescent cell viability assay, the amount of cellular ATP was measured in the MRC5 cell line with complete culture medium following compound treatment for 40 hours. The assay was performed in opaque white Kalypsys 1536-well plates. In the screen, tamoxifen and doxorubicin were used as positive controls. Library compounds were measured for their ability to cause acute toxicity in the cell line, as reflected by a decrease in intracellular ATP levels, in a concentration-dependent manner. Data were normalized to the controls for basal activity (DMSO only) and 100% inhibition (100 uM tamoxifen). AC50 values were determined from concentration-response data modeled with the standard Hill equation.
qHTS protocol for CellTiter Glo MRC5 cellular assay
[Step] [Parameter] [Value] [Description]
1. Reagent; 5 uL; 1500 MRC5 cells/well
2. Time; 5 hr; 37 °C incubation
4. Controls; 23 nL; Tamoxifen 0.34 uM to 100 uM & Doxorubicin 0.02 nM to 100 uM
5. Time; 40 hr; 37 °C incubation
6. Reagent; 5 uL; CellTiter Glo reagent
7. Time; 20 min; Room Temperature
8. Detection; Luminescence; Viewlux plate reader
Keywords: cell viability, cytotoxicity, MRC5 cell line, luminescence, NTPHTS, NTPHTS_NCGC, NIEHS, EPA, DSSTox, MLSMR, MLSCN, NIH Roadmap, qHTS, NCGC
Potency is read from the fitted curve at half-maximal effect.

SMILES	Potency [µM]
S=C=Nc1cccc2ccccc12	> 92
ClC(Cl)=C(c1ccc(Cl)cc1)c1ccc(Cl)cc1	> 92
OCC1CO1 (stereo not given)	> 92
C=CCOC(C)=O	> 92
CC(C)(OO)c1ccccc1	> 92
CCSC(=O)Cl	> 92
CCOP(=S)(OCC)SCSC(C)(C)C	> 92
C=CCc1ccc(OC)cc1	> 92
Oc1ccc(Cl)cc1Cl	> 92
CN=C=S	> 92
Clc1ccc2ccccc2c1	> 92
c1ccc(-c2ccccc2)cc1	> 92
NC(=S)Nc1ccccc1	> 92
Cc1cccc(C#N)c1	> 92
Clc1nc(Cl)nc(Nc2ccccc2Cl)n1	> 92
Clc1cccc(C(Cl)(Cl)Cl)n1	> 92
O=NN(c1ccccc1)c1ccccc1	> 92
OCC(Br)CBr (stereo not given)	> 92
O=S1OCC2C(CO1)C1(Cl)C(Cl)=C(Cl)C2(Cl)C1(Cl)Cl (stereo not given)	> 92
C=CC(=C)C	> 92

SMILES	Potency [µM]
CCNc1nc(Cl)nc(NC(C)C)n1	> 92
Cc1ccc([N+](=O)[O-])cc1C	> 92
O=C(Cl)C(Cl)(Cl)Cl	> 92
COC1=CC(=O)O[C@@H](/C=C/c2ccc3c(c2)OCO3)C1	> 92
C=C(C)C#N	> 92
C=CC1CC=CCC1 (stereo not given)	> 92
c1ccc(OP(Oc2ccccc2)Oc2ccccc2)cc1	> 92
C1CCC2CCCCC2C1 (stereo not given)	> 92
COC(=O)NC(=S)Nc1ccccc1NC(=S)NC(=O)OC	> 92
CCOP(=S)(OCC)Oc1ccc([N+](=O)[O-])cc1	> 92
CCN(CC)c1ccccc1	> 92
c1nc[nH]n1	> 92
ClC(Cl)=C(Cl)C(Cl)=C(Cl)Cl	> 92
BrCCBr	> 92
Nc1ccccc1Cl	> 92
c1ccc(N=Nc2ccccc2)cc1	> 92
CC(Cl)Cl	> 92
Cc1ccc2ccccc2c1	> 92
C=CC(N)=O	> 92
CCCC(=O)Cl	> 92
